From PubChem BioAssay (NCI)
This is part of a sample that, as a whole, favours compounds with a hit. Of some 83,000 tested, about 20% had one in any assay.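 Results are percent growth after 48 hours of single-concentration exposure. 100 means growth as in untreated cells, lower positive values show inhibition; negative values down to -100 show cell death.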 Values without a mark were called inactive. Activity calls are given as the source filed them. Rule for the calls: active = growth percent below 10; inactive = the rest.

Test system: HS 578T breast
Assay: NCI-60 one-dose screen, 48 h (100 = growth as untreated, 0 = no growth, -100 = all killed)
Conditions: 10 µM unless noted

| SMILES | growth |
| --- | --- |
| O=C(Nc1cccc(F)c1)c1cc(=O)[nH]c2cc(Br)ccc12 | 52.4% |
| COC(=O)[C@]12CCC(C)(C)C[C@H]1C1=CC[C@@H]3[C@@]4(C)C/C(=C/c5cccnc5)C(=O)C(C)(C)[C@@H]4CC[C@@]3(C)[C@]1(C)CC2 | -18.5% [100 µM] (active) |
| N#C/C(C(=O)c1ccccc1)=C1/C(=O)Nc2ccc(Br)cc21 | 92.5% |
| COc1ccc(-c2cc(-c3ccc(Cl)cc3)nc(NCCCCNc3ccnc4cc(Cl)ccc34)n2)cc1 | 81.5% |
| CCCSc1nc(N)nc2nc[nH]c12 | 135% |
| CCN(CC)c1ccc2cc(NC(=O)OCCNC(=O)CCNC(=O)[C@H](CC(C)C)NC(=O)C(C)(C)NC(=O)C(C)(C)NC(=O)[C@H](CC(C)C)NC(=O)CCNC(=O)C(C)(C)NC(=O)[C@H](CC(C)C)NC(=O)CCNC(=O)[C@@](C)(CC)NC(=O)[C@H](C)NC(=O)CCNC(=O)C(C)(C)NC(=O)[C@H](C)NC(=O)[C@@H]3CCCN3C(=O)[C@@](C)(CC)NC(=O)[C@H](Cc3ccccc3)NC(=O)C3CCCN3C(=O)C(C)(C)NC(=O)C3CCCN3C(=O)C(C)(C)NC(C)=O)c(=O)oc2c1 (some centres undefined) | -60.1% (active) |
| C=C(C)[C@@H]1CC[C@]2(C(=O)N3CCN(C)CC3)CC[C@]3(C)[C@H](CC[C@@H]4[C@@]5(C)C/C(=C/c6ccncc6)[C@H](O)C(C)(C)[C@@H]5CC[C@]43C)[C@@H]12 | -19.5% [100 µM] (active) |
| CC[C@@](C)(NC(=O)[C@H](C)NC(=O)CCNC(=O)C(C)(C)NC(=O)[C@H](C)NC(=O)[C@@H]1CCCN1C(=O)[C@@](C)(CC)NC(=O)[C@H](Cc1ccccc1)NC(=O)C1CCCN1C(=O)C(C)(C)NC(=O)C1CCCN1C(=O)C(C)(C)NC(C)=O)C(=O)NCCC(=O)N[C@@H](CC(C)C)C(=O)NC(C)(C)C(=O)NCCC(=O)N[C@@H](CC(C)C)C(=O)NC(C)(C)C(=O)NC(C)(C)C(=O)N[C@@H](CC(C)C)C(=O)NCCC(=O)NCO (some centres undefined) | -60.6% (active) |
| CC(C)(C)c1cc(C(=O)N2CCC(C(=O)NCCN)CC2)cc(C(C)(C)C)c1 | 92% |
| CCOC(=O)/C(C#N)=C(\C)CCc1ccccc1 | 98.7% |
| COc1ccc2c3ccnc(C(F)(F)F)c3n(CCCCN)c2c1 | 44.9% |
| O=C(O)c1cccc(CN2CCN(c3cc4c(cc3F)c(=O)c(C(=O)O)cn4C3CC3)CC2)c1O | 103% |
| CCN(CC)c1ccc2cc(C(Nc3ccc(Br)c(C(F)(F)F)c3)c3nnnn3C(C)(C)C)c(=O)oc2c1 (centres undefined) | 79.6% |
| O=C(NCCCNC(=O)OCc1ccc2c(Br)cc(Br)c(O)c2n1)OCc1ccc2c(Br)cc(Br)c(O)c2n1 | -19.1% (active) |
| C[N+](C)(C)c1ncnc2[n-]cnc12 | 95.6% |
| O=S(=O)(c1ccc(N/N=C\c2ccccc2Cl)cc1)c1ccc(N/N=C/c2ccccc2Cl)cc1 | 83% |
| CCCOc1ccc(-c2nc(-c3ccc(N)cc3)cs2)cc1 | 130% |
| O=C(NCc1ccc(Cn2c(=O)sn(-c3ccccc3)c2=O)cc1)OCc1ccc2c(Br)cc(Br)c(O)c2n1 | -1.98% (active) |
| N#CCCc1c[nH]c2ccccc12 | 94.3% |
| C=CCCCCCCCCC(=O)OC(C)C | 93.9% |
| Cc1cccc(/C=C2\N=C(c3ccccc3)N(c3ccc(S(N)(=O)=O)cc3)C2=O)c1 | 76.1% |
| Clc1ccc(/C=N/Nc2nc3ccccc3s2)c(Cl)c1 | 84.8% |
| CCOC(=O)COc1c(C)cc(SSc2cc(C)c(OCC(=O)OCC)c(C)c2)cc1C | 122% |
| Nc1nc(Nc2ccccc2)c2ncn(Cc3cc4c(cc3Br)OCO4)c2n1 | 34.1% |
| CCOC(=O)c1c[nH]n2c(=S)ncnc12 | 118% |
| CC1(C)CC[C@]2(C(N)=O)CC[C@]3(C)C(=CC[C@@H]4[C@@]5(C)C/C(=C/c6cccnc6)C(=O)C(C)(C)[C@@H]5CC[C@]43C)[C@@H]2C1 | 1.61% [100 µM] (active) |
| O=[N+]([O-])c1cc(CCl)ccc1OCCBr | 108% |
| O=C1COCCN1c1ccc(Nc2nc(Cl)nc(N3CCOCC3)n2)cc1 | 104% |
| O=C(OCc1ccc2c(Cl)cc(Cl)c(O)c2n1)N1CCNCC1 | 53.4% |
